EWS-Fli inh: blocks EWS/Fli oncoprotein-driven transcription | hit rate 0.67% among 350,000 | inhibition, % at 12.6 µM | A673 NR0B1-luciferase reporter, viability-normalised;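 active = mean inhibition of at least 50% after viability correction, with every replicate also passing that limit; inconclusive = mean reaches 50% but only one of two replicates passes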;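 also: firefly luciferase signal divided by Alamar Blue viability fluorescence both relative to DMSO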
ABHD5-PLIN5 inh: blocks binding of human ABHD5 to perilipin-5. Q00G26+Q8WTS1. Split G. princeps luciferase complementation, luminescence, 4 h. inhibition, % at 4 µM. hit rate 0.78% among 360,000. AID 602281;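 active = inhibition above the mean inhibition across every tested compound plus 3 SD, cut at about 22% in these data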
Target sequence (Q00G26 whole entry, looked up): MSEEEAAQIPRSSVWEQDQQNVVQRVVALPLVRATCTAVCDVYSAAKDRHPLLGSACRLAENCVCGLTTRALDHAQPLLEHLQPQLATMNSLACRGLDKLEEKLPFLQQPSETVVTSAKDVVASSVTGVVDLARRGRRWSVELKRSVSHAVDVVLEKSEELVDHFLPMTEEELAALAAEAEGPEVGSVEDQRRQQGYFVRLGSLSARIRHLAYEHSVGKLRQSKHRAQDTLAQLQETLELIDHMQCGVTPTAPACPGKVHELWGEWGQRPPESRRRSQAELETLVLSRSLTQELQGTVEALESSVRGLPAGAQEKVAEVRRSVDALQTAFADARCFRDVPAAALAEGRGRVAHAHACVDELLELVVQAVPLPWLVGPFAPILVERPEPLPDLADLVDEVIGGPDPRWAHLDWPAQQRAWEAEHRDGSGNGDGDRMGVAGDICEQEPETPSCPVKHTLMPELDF
Target sequence (Q8WTS1 whole entry, looked up): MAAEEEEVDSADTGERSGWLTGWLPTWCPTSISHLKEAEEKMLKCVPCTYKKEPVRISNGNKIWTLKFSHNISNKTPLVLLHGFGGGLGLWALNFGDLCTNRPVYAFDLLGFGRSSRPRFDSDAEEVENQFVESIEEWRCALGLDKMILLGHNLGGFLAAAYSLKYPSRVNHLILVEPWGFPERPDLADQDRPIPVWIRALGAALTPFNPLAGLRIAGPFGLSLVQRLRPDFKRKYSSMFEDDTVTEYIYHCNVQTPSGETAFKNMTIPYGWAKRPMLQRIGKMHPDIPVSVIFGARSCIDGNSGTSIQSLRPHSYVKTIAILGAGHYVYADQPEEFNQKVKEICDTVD
PAX8 reporter: lowers PAX8-driven luciferase in RMG-I cells. RMG-I TPO-luciferase reporter, SteadyGlo, 24 h. inhibition, % at 12.6 µM. hit rate 1.2% among 360,000. AID 652154;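 active = mean replicate inhibition at least 60% with every replicate also reaching 60%; inconclusive = only one of the two criteria is met; inactive = mean below 60% and not all replicates reaching 60%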;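 also: luciferase light reporting Pax8 driven TPO promoter activity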
Peg3 promoter: Peg3 promoter activity inhibition. HeLa PEG-Prom luciferase reporter, luminescence, overnight. inhibition, % at 20 µM. hit rate 1.7% among 360,000. AID 588405;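 active = inhibition of at least 50% at 20 µM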
TRPM1 prom inh: MITF TRPM1 promoter inhibition in SK-MEL-5 cells | SK-MEL-5 TRPM1 promoter luciferase, 24 h | inhibition, % at 12.5 µM | hit rate 0.83% among 330,000 | AID 488899;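 active = mean inhibition across replicates of 60% or more, whatever share of single replicates reaches that level; inconclusive = some that reach 60%, reason not given; inactive = mean inhibition across replicates below 60%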
Shn3 inh set2: Schnurri-3 reporter inhibition in Clone20 osteoblasts | hit rate 0.52% among 360,000 | Clone20 osteoblast Shn3 3'UTR firefly luciferase, 24 h | inhibition, % at 12.5 µM;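 active = mean inhibition of at least 75% with every replicate also reaching 75%; inconclusive = mean inhibition at least 75% but some replicate below; inactive = mean inhibition below 75%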
Numbers stand for hits. Rows were chosen to be rich in hits. Some 3% of all compounds tested hit in one or more screens of this group.

For Cc1nc(CSc2nnc(C)s2)cs1 the results were EWS-Fli inh inactive, ABHD5-PLIN5 inh inactive, PAX8 reporter 85, Peg3 promoter inactive, TRPM1 prom inh inactive and Shn3 inh set2 inactive.
For Cc1cc(-c2ccccc2)nc2cc(C(=O)N(Cc3ccccc3)Cc3ccccc3)nn12 the results were ABHD5-PLIN5 inh inactive, Peg3 promoter 58.1, TRPM1 prom inh inactive and Shn3 inh set2 inactive.
Screening Cc1ccc(N(C)S(=O)(=O)c2ccc(-c3cc(C)no3)s2)cc1 returned EWS-Fli inh 54, ABHD5-PLIN5 inh inactive, PAX8 reporter inactive, Peg3 promoter inactive, TRPM1 prom inh inactive and Shn3 inh set2 inactive.
For Cc1ccc(S(=O)(=O)N(C)C[C@H]2OCc3ccccc3-c3c(n(C)c4ccccc34)C(=O)N([C@@H](C)CO)C[C@@H]2C)cc1 the results were EWS-Fli inh inactive.
C[C@@H]1CCCCO[C@H](CN(C)C(=O)Nc2ccc(F)cc2)[C@@H](C)CN([C@H](C)CO)C(=O)c2cc(NC(=O)Nc3ccc4c(c3)OCO4)ccc2O1 was read as EWS-Fli inh inactive and PAX8 reporter inactive.
Screening O=C(O)CCc1nc(-c2ccccc2)no1 returned ABHD5-PLIN5 inh inactive, PAX8 reporter inactive, Peg3 promoter inactive, TRPM1 prom inh inactive and Shn3 inh set2 inactive.
For COc1ccc(CCNC(=O)COC(=O)c2cccs2)cc1 the results were EWS-Fli inh inactive, ABHD5-PLIN5 inh inactive, PAX8 reporter 83, Peg3 promoter inactive, TRPM1 prom inh inactive and Shn3 inh set2 inactive.
COc1cccc(CNc2nc(NCc3ccccc3)nc3ccsc23)c1 was read as EWS-Fli inh inactive, ABHD5-PLIN5 inh inactive, PAX8 reporter inactive, Peg3 promoter 64 and Shn3 inh set2 inactive.
Screening Cc1ccc(Cl)cc1N1CCN(C(=O)c2cn(C)c(=O)c3c2c2ccccc2n3C)CC1 returned EWS-Fli inh 54, ABHD5-PLIN5 inh inactive, Peg3 promoter inactive, TRPM1 prom inh inactive and Shn3 inh set2 inactive.
For CC1CCC(C(C)C)C(OCC(O)CNC(C)c2ccccc2)C1 (stereo not given) the results were EWS-Fli inh inactive, ABHD5-PLIN5 inh inactive, PAX8 reporter inactive, Peg3 promoter 106, TRPM1 prom inh inactive and Shn3 inh set2 inactive.
Screening COC(=O)C[C@H]1C=C[C@H](NC(=O)Nc2ccc(C(F)(F)F)cc2)[C@H](CO)O1 returned EWS-Fli inh inactive and PAX8 reporter inactive.
`O=C(NCCc1c[nH]c2ccccc12)c1cccnc1` gave EWS-Fli inh inactive, ABHD5-PLIN5 inh inactive, PAX8 reporter 71, Peg3 promoter inactive, TRPM1 prom inh inactive and Shn3 inh set2 inactive.
For O=C(CN1CCOCC1)N[C@H]1CC[C@H](CCn2cc(C3CC3)nn2)O[C@H]1CO the results were EWS-Fli inh inactive and PAX8 reporter inactive.
Screening OCCNCc1ccc(OCc2ccc(Cl)cc2Cl)cc1 returned EWS-Fli inh inactive, ABHD5-PLIN5 inh inactive, PAX8 reporter inactive, Peg3 promoter inactive, TRPM1 prom inh inactive and Shn3 inh set2 inactive.
O=C(Nc1ccc(F)cc1)N1CCCCN2[C@H](CO)[C@@H](c3ccc(-c4ccccc4F)cc3)[C@@H]2C1 was read as EWS-Fli inh inactive and PAX8 reporter inactive.
CN(C)CCCNC(=O)C[C@@H]1CC[C@H]2[C@@H](COC[C@@H](O)CN2Cc2ccc(Cl)c(Cl)c2)O1 was read as EWS-Fli inh inactive and PAX8 reporter inactive.
C[C@@H]1CN([C@H](C)CO)C(=O)c2cccc(NC(=O)C3CCCCC3)c2O[C@@H]1CN(C)Cc1ccncc1 was read as EWS-Fli inh inactive and PAX8 reporter inactive.
Oc1ccc(CNc2ccccc2F)c2cccnc12 was read as EWS-Fli inh inactive, ABHD5-PLIN5 inh inactive, PAX8 reporter 86.7, Peg3 promoter inactive, TRPM1 prom inh 65.4 and Shn3 inh set2 inactive.
For CCC(=NCCc1c(C)[nH]c2ccc(OC(F)(F)F)cc12)C1=C(O)CC(c2ccccc2)CC1=O (stereo not given) the results were EWS-Fli inh 50.8, ABHD5-PLIN5 inh inactive, PAX8 reporter inactive, Peg3 promoter inactive, TRPM1 prom inh inactive and Shn3 inh set2 inactive.
For COc1cc(NC(=O)c2ccccc2)c(OC)cc1NC(=O)CN1CCN(c2ccccn2)CC1 the results were ABHD5-PLIN5 inh inactive, Peg3 promoter inactive, TRPM1 prom inh inactive and Shn3 inh set2 inactive.
Screening O=C(Nc1cccc(F)c1)N1C[C@@H]2[C@H](c3ccccc31)[C@H](CO)N2C(=O)c1ccccn1 returned EWS-Fli inh inactive and PAX8 reporter inactive.
CN=c1scc(-c2ccc([N+](=O)[O-])cc2)n1/N=C/c1ccco1 was read as EWS-Fli inh inactive, ABHD5-PLIN5 inh inactive, PAX8 reporter inactive, Peg3 promoter inactive, TRPM1 prom inh inactive and Shn3 inh set2 inactive.
`CCOC(=O)C1CCCN(S(=O)(=O)c2ccc(S(=O)(=O)N3CCCC3)cc2)C1` (stereo not given) gave EWS-Fli inh inactive, ABHD5-PLIN5 inh inactive, PAX8 reporter inactive, Peg3 promoter inactive, TRPM1 prom inh inactive and Shn3 inh set2 88.
O=C(Nc1cc(-c2nc3ncccc3o2)ccc1Cl)c1cccs1 was read as EWS-Fli inh inactive, ABHD5-PLIN5 inh inactive, PAX8 reporter inactive, Peg3 promoter inactive, TRPM1 prom inh inactive and Shn3 inh set2 inactive.
`COc1cccc(S(=O)(=O)Nc2ccc3c(c2)[C@H]2C[C@H](CC(=O)NCc4ccccc4F)O[C@H](CO)[C@H]2O3)c1` gave EWS-Fli inh inactive and PAX8 reporter 97.
Cc1ccc(C)c(N2CCN(C(=O)CCS(=O)(=O)c3ccc4c(c3)NC(=O)C(C)S4)CC2)c1 (stereo not given) was read as ABHD5-PLIN5 inh inactive, PAX8 reporter 62, Peg3 promoter inactive, TRPM1 prom inh inactive and Shn3 inh set2 inactive.
For CCCNC(=O)N(C)C[C@@H]1Oc2cc(C#CCN(C)C)ccc2S(=O)(=O)N([C@@H](C)CO)C[C@@H]1C the results were EWS-Fli inh inactive.
`Cc1noc(C)c1S(=O)(=O)Nc1ccc2c(c1)C(=O)N([C@@H](C)CO)C[C@@H](C)[C@@H](CN(C)C(=O)Nc1ccc(C(F)(F)F)cc1)OCCCC[C@@H](C)O2` gave EWS-Fli inh inactive and PAX8 reporter inactive.
`COc1ccc(NC(=O)/C(Cl)=C(/Cl)S(=O)(=O)Cc2ccc(C)cc2)cn1` gave ABHD5-PLIN5 inh 64, Peg3 promoter 105, TRPM1 prom inh 94 and Shn3 inh set2 inconclusive.
Screening Cc1c(N2C(=O)/C(=C\c3ccc(N(C)C)cc3)N(C)C2=S)c(=O)n(-c2ccccc2)n1C returned ABHD5-PLIN5 inh 22, PAX8 reporter inactive, Peg3 promoter inactive, TRPM1 prom inh inactive and Shn3 inh set2 inactive.
